From PubChem
Only a selection was taken, and hits are over-represented in it overall.
CBX7 inh – CBX7 chromodomain binding inhibitors, primary screen, biochemical, AlphaScreen; AID 1224903, 2016; Chromobox protein homolog 7 (Homo sapiens), O95931; AlphaScreen His6-CBX7 / biotin-H3K27me3 peptide binding; active compounds read low; normalised signal (fraction of DMSO) (test concentration not listed); 1.1% of 66,000 active; in the data active means normalised signal below about 0.5
Target sequence (O95931 whole entry, looked up): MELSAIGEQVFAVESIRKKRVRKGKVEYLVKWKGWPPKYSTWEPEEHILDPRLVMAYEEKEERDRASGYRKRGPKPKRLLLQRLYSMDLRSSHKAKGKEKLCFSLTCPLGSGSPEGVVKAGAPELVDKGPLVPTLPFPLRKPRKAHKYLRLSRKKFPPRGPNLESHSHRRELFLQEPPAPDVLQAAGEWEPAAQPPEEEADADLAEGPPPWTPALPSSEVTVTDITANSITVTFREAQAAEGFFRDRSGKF
An asterisk follows results filed as active.

Screening Cc1ccc(-c2noc(CN3CCOCC3)n2)cc1 returned CBX7 inh 1.3.
Screening Cc1ccc2nc(-c3ccc(NC(=O)CN4CCC(C(N)=O)CC4)cc3)sc2c1 returned CBX7 inh 1.2.
`Cc1ccc(Nc2c(-c3ccccn3)nc3ccc(C)cn23)cc1` gave CBX7 inh 0.084*.
For O=S(=O)(c1ccccc1)N1CCN(c2ccc3nnc(-c4ccccc4)n3n2)CC1 the results were CBX7 inh 0.1*.
Screening Cc1cc(=O)n2ccc(CN3CCCCC3)c(O)c2n1 returned CBX7 inh 0.0042*.
For CCCCN(CCCNC(=O)c1cc(-c2ccncc2)nc2ccccc12)c1ccccc1 the results were CBX7 inh 0.77.
Screening Cc1nnc(NC(=O)c2ccc(S(=O)(=O)N3CCCc4ccccc43)cc2)o1 returned CBX7 inh 0.034*.
For c1cncc(-c2nc3ccccn3c2Nc2ccc3c(c2)OCCO3)c1 the results were CBX7 inh 0.9.
Cc1ccn2c(-c3csc(Nc4ccccc4)n3)c(C)nc2c1 was read as CBX7 inh 0.84.
Screening Cc1ccc(-c2noc(CN3CCC(C)CC3)n2)cc1 returned CBX7 inh 1.1.
`c1ccc(Cc2ccc(Oc3ncnc4sc5c(c34)CCCC5)cc2)cc1` gave CBX7 inh 1.3.
Oc1ccccc1-c1nc(-c2ccc(F)cc2)c(-c2ccc(F)cc2)[nH]1 was read as CBX7 inh 0.7.
Screening Cc1ccccc1NC(=O)c1nc[nH]c1C(=O)Nc1ccccc1C returned CBX7 inh 0.74.
Cc1ccc(C)c(-c2csc(Nc3ncccn3)n2)c1 was read as CBX7 inh 1.
`CCOC(=O)c1[nH]cnc1C(=O)Nc1ccc(Br)cc1` gave CBX7 inh 0.98.
Screening Cc1ccc(CN(Cc2cccnc2)C(=O)Nc2ccc(C)c(C)c2)cc1 returned CBX7 inh 0.73.
`O=C(NCC1CCCO1)c1cc2c(s1)CS(=O)(=O)C2` (configuration not stated) gave CBX7 inh 1.
For Cc1ccn2c(Nc3ccc4c(c3)OCO4)c(-c3ccsc3)nc2c1 the results were CBX7 inh 0.91.
Screening Cc1ccccc1Nc1nc(-c2sc(N)nc2C)cs1 returned CBX7 inh 0.66.
O=C(Nc1ccccc1)Nc1ccc(-c2nnc3n2CCCCC3)cc1 was read as CBX7 inh 1.1.
CC(C)(C)n1cnc2cc(NCc3ccc(Br)cc3)ccc21 was read as CBX7 inh 0.78.
`COc1cc(OC)cc(C(=O)Nc2ccc(Cl)c(-c3nc4ccccc4[nH]3)c2)c1` gave CBX7 inh 0.97.
For CCN(Cc1ccccc1)S(=O)(=O)c1ccc(C(=O)Nc2nnc(-c3cccs3)o2)cc1 the results were CBX7 inh 0.96.
COc1cc(OC)c(NC(=O)CNC(=O)Cn2cnc3sc4c(c3c2=O)CCCC4)cc1Cl was read as CBX7 inh 1.
Screening Cc1c(NC(=O)c2ccccc2F)cccc1-c1nc2cc(Cl)ccc2o1 returned CBX7 inh 1.1.
`Cc1ccn2c(NC3CCCC3)c(-c3ccccn3)nc2c1` gave CBX7 inh 0.43*.
Screening Cc1ccc(-c2nc(N3CCN(c4ccccc4Cl)CC3)nc3ccccc23)cc1 returned CBX7 inh 2.5.
For Cc1cccc(NC(=O)Cn2nnc(-c3ccc(OCc4ccccc4F)cc3)n2)c1 the results were CBX7 inh 1.5.
`CCCC1c2ccc(C)n2CCN1C(=O)Nc1ccccc1C(F)(F)F` (configuration not stated) gave CBX7 inh 0.99.
Fc1ccc(-c2[nH]c(-c3c[nH]c4ccccc34)nc2-c2ccccc2)cc1 was read as CBX7 inh 0.42*.
Cc1ccc(S(=O)(=O)N2CCN(c3ccc4nnc(-c5ccccc5)n4n3)CC2)cc1 was read as CBX7 inh 0.7.
CCc1ccc(N(C)S(=O)(=O)c2ccc3[nH]cc(C(=O)NCCOC)c(=O)c3c2)cc1 was read as CBX7 inh 1.2.
`COc1cc(Nc2nc(SCC(=O)Nc3cc(C)[nH]n3)nc3ccccc23)cc(OC)c1` gave CBX7 inh 1.
Screening COc1cccc(-c2nn(C)c3sc(C(=O)N4CCN(c5ccc(F)cc5)CC4)cc23)c1 returned CBX7 inh 0.77.
`CC(=O)Nc1nc(C)c(-c2csc(Nc3cccc(C)c3)n2)s1` gave CBX7 inh 0.93.
`COc1ccccc1C(=O)NCCc1c(C)[nH]c2ccc(OC(F)(F)F)cc12` gave CBX7 inh 0.64.
`CCC(C)(C)C1CCc2oc3ccc(NS(=O)(=O)c4cccs4)cc3c2C1` (configuration not stated) gave CBX7 inh 0.42*.
For Cc1ccc(OCCN2CCN(c3ccc(C)c(C)c3)CC2)cc1 the results were CBX7 inh 0.4*.
`CCc1cc(-c2nc(-c3ccc(Cl)c(Cl)c3)cs2)ccn1` gave CBX7 inh 1.2.
For COc1ccc2[nH]c(C)c(CCNC(=O)Cn3nc(C(F)(F)F)cc3C)c2c1 the results were CBX7 inh 0.79.
`Cc1ccc(C2(c3ccc(C)cc3)CC2C(=O)Nc2ccc(Cl)c(Cl)c2)cc1` (configuration not stated) gave CBX7 inh 1.3.
N#Cc1nc(COc2ccc(Br)cc2)oc1N1CCCC1 was read as CBX7 inh 0.47*.
`CC(=O)c1cccc(Nc2nc(-c3cccs3)cs2)c1` gave CBX7 inh 0.86.
Screening Cc1cc(C)c(NC2c3ccccc3C(=O)N2c2ccc(Cl)cn2)c(C)c1 (configuration not stated) returned CBX7 inh 0.89.
For Cc1nc2ccccn2c1-c1csc(Nc2ccc(Cl)cc2)n1 the results were CBX7 inh 0.95.
Cc1ccc(S(=O)(=O)N(CC(O)CN2C(=O)NC(C)(C)C2=O)c2ccccc2[N+](=O)[O-])cc1 (configuration not stated) was read as CBX7 inh 1.1.
`COc1ccc2c(c1)c(CC(=O)NC1CC1)c(C)n2C(=O)c1ccc(Cl)cc1` gave CBX7 inh 0.89.
Screening COc1ccc(Nc2c(-c3ccccn3)nc3cc(C)ccn23)cc1 returned CBX7 inh 0*.
For COc1ccc(Nc2c(-c3ccc(C)cc3)nc3ncccn23)cc1 the results were CBX7 inh 1.1.
For COc1ccc(N2CCC(CNC(=O)Nc3ccccc3)C2)cc1 (configuration not stated) the results were CBX7 inh 0.77.
O=C(O)CC1=C2CN(C1=O)C(c1ccccc1)c1cc(Br)ccc1N2 (configuration not stated) was read as CBX7 inh 1.1.
Screening COC(=O)c1c(NC(=O)c2cccc(C(F)(F)F)c2)sc2c1CCCCCC2 returned CBX7 inh 1.5.
For COc1ccccc1NCC(O)Cn1c2ccc(Br)cc2c2cc(Br)ccc21 (configuration not stated) the results were CBX7 inh 0.53.
For O=C(O)c1ccc(-c2nc(-c3ccc(-c4ccccc4)cc3)c(-c3ccc(-c4ccccc4)cc3)[nH]2)cc1 the results were CBX7 inh 0.54.
COc1ccc(OC)c(NC(=O)c2c(NCc3ccc(N(C)C)cc3)sc3c2CCCC3)c1 was read as CBX7 inh 0.48*.
For Clc1ccc(-c2csc(Nc3ccccc3)n2)cc1Cl the results were CBX7 inh 0.79.
